Screening results from PubChem BioAssay.
Six1-Eya2 blk = blocks human Six1 binding to Eya2; Q15475+O00167; AlphaScreen GST-Six1/His-Eya2 binding, biochemical; hits give low values; activity change, % (no concentration beside the values); hit rate 0.56% among 360,000; in the data active = activity change below about -65%; inconclusive = mostly about -30% to -63%; note: % is set by controls: 0 for no effect and ±100 for the full control effect
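Compounds are tested against tagged Six1 and Eya2 proteins bridged by glutathione donor and nickel acceptor beads; after a one-hour incubation at 37 °C without light, AlphaScreen emission is recorded.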
G9a inh = G9a (human) methyltransferase inhibition. G9a H3K9 monomethylation, AlphaScreen, 2 h. Potency, µM (top dose mostly 102 µM), without a hit: top-dose activity, negative = inhibition, most hits filed as inhibitors. hit rate 8.8% among 350,000. AID 504332; note: potency is the fitted concentration of half-maximal effect; % is set by controls: 0 for no effect and ±100 for the full control effect; nearly all actives have a fitted effect of over 75% in size
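Signal arises when biotinylated H3K9 peptide, once monomethylated, bridges streptavidin donor and antibody-captured acceptor beads. Enzyme at 20 nM was preincubated 15 min with test compounds; peptide 500 nM and SAM 20 uM then reacted for 2 h.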
CtBP-E1A inh = inhibitors of CtBP/E1A interaction. AlphaScreen GST-E1A/His-CtBP binding, 1536-well; hits give low values. activity change, % (concentration not given with the values). hit rate 0.49% among 340,000. AID 651724; in the data active = activity change below about -65%; inconclusive = mostly about -30% to -63%; note: % is set by controls: 0 for no effect and ±100 for the full control effect
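GST-E1A and His-tagged CtBP (125 nM each as 5X stock) were preincubated with pin-transferred compound for 2 h at 37 °C in the dark, then glutathione donor and nickel acceptor beads were added for 1 h before AlphaScreen reading.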
BAZ2B inh = inhibitors of human BAZ2B bromodomain. AlphaScreen BAZ2B-H3K14Ac peptide displacement. Potency, µM (series often up to 114 µM), for inactives: top-dose activity change, negative = inhibition, usual class: inhibitors. hit rate 4.4% among 360,000; note: potency is the fitted concentration of half-maximal effect; % is set by controls: 0 for no effect and ±100 for the full control effect; nearly all actives have a fitted effect of over 60% in size
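Compounds, titrated to a top concentration of 110 uM, were incubated 30 min at room temperature with preformed BAZ2B/acetyl-K14 H3 peptide complex (50 nM each). Proximity signal was measured by AlphaScreen after 20 min with beads.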
JMJD2A Tudor inh = JMJD2A Tudor domain (human) inhibition. AID 504339. AlphaScreen JMJD2A-Tudor / H3K4me3 peptide binding. hit rate 4.4% among 390,000. Potency, µM (series often up to 114 µM), inactives show at the highest dose activity change, negative = inhibition, hits mostly inhibitors. O75164; note: potency is the fitted concentration of half-maximal effect; % is set by controls: 0 for no effect and ±100 for the full control effect; nearly all actives have a fitted effect of over 50% in size
Target sequence (O75164 whole entry, looked up, the tested form may be a part): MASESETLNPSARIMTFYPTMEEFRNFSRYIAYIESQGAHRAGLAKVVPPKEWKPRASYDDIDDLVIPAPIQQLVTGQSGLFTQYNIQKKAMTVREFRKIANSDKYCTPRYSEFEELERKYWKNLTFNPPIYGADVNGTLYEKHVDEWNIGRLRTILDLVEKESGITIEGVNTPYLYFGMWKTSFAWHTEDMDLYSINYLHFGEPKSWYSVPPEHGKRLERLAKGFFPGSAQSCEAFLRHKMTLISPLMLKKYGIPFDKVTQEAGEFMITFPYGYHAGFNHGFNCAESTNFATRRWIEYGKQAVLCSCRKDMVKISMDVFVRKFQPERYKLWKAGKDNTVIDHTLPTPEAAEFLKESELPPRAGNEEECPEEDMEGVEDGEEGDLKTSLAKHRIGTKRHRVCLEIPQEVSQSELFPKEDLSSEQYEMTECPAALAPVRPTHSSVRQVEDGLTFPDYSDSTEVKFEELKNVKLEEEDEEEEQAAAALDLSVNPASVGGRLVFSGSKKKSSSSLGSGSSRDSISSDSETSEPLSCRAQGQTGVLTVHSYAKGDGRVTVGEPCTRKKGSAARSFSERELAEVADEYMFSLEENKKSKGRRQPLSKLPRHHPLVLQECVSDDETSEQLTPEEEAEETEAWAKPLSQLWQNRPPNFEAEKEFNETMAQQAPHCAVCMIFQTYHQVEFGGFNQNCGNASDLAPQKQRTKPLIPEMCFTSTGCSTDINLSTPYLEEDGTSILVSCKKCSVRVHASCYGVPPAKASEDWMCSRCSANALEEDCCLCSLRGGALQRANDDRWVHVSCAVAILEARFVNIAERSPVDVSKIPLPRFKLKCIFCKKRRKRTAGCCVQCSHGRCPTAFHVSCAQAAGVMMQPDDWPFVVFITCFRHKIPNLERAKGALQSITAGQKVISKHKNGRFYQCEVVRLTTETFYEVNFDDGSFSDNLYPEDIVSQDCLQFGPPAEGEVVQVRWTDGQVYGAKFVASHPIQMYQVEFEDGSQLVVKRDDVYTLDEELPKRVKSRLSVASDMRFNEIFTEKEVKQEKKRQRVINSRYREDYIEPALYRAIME
HP1b binding inh = HP1-beta chromodomain-methylated histone interaction inhibition; AID 540317; P83916; hit rate 0.56% among 390,000; Potency, µM (highest dose often 114 µM), without a hit: top-dose activity change, negative = inhibition, most hits filed as inhibitors; AlphaScreen HP1-beta / biotin-H3K9me3 peptide binding; note: potency is the fitted concentration of half-maximal effect; nearly all actives have a fitted effect of over 70% in size
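AlphaScreen: HP1-beta (50 nM) preformed 30 min with biotin-H3(1-18)K9me3 peptide (50 nM) in PBS pH 7.4, 0.01% Tween-20. Compound added for 30 min at RT, then streptavidin donor/nickel chelate acceptor beads (10 ug/mL) for 30 min.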
The depositor's hits bear a star; ? = inconclusive; · = not tested or not shown; [ ] = another dose, or the depositor's remark. Most compounds without a hit are left out; they make up all but 10% or so of the library. Unless noted, calls come from the whole dose curve; as a rule, active = well fitted inhibition curve with a large enough effect; inconclusive = small, poorly fitted or top-dose-only effect; inactive = no such curve, though single readings can be large or run the other way.

SMILES | Six1-Eya2 blk | G9a inh | CtBP-E1A inh | BAZ2B inh | JMJD2A Tudor inh | HP1b binding inh
CCN1CCN(S(=O)(=O)c2ccc(Cl)c(C(=O)Nc3ccccc3N3CCCCC3)c2)CC1 | -7.4 | 39.8µM* | -12.3 | -32.6% | ? | 51.4%
O=C(NCCOc1ccc(F)cc1)C1CCC(=O)N(CCN2CCOCC2)C1 (stereo not given) | -4.9 | 44.7µM* | 26.2 | -33.8% | 2.2% | -10.9%
Cc1cc(=O)[nH]c(/N=C(\N)Nc2ccc(Oc3ccccc3)cc2)n1 | 3.7 | 19.7%[12.7 µM] | 1.3 | -8.9% | 4.2% | 24.7%
CC/C(O)=C1\C(=O)CCCC1=NCCc1c(C)[nH]c2ccc(C)cc12 | -2.5 | -43.3% | -0.1 | ? | -6.6%[11.4 µM] | -23.5%
O=C(O)C1Nc2c(O)cc(Cl)c([N+](=O)[O-])c2C2C=CCC12 (stereo not given) | ? | 2.82µM* | · | 1.41µM* | 11.2µM* | 4.47µM*
COc1ccc2[nH]c(C)c(CCNC(=S)Nc3cccc(C)c3C)c2c1 | ? | ? | -3.2 | 35.5µM* | 56.2µM* | ?
Cc1cc(/C=N/n2c(COc3ccccc3C)nc3ccccc3c2=O)c(O)c([N+](=O)[O-])c1 | -67.8* | ? | -73.0* | ? | 25.1µM* | ?
O=c1cc(CO)oc(C(Nc2ccccn2)c2cccc(F)c2)c1O (stereo not given) | 3.0 | 1.26µM* | -0.6 | -29.9% | 20µM* | ?
COc1ccccc1NC(=O)CN1CCN(CC(=O)Nc2ccc(OCc3ccccc3)cc2)CC1 | -3.7 | 35.5µM* | -7.9 | -34.2% | -26.8% | 1.8%
O=c1cc(CN2CCOCC2)c2ccc(O)c(O)c2o1 | -1.0 | 7.94µM* | · | -8.9% | ? | 42.3%
O=c1ccc2cc([N+](=O)[O-])c(CCO)cc2o1 | -2.5 | · | 0.6 | -5.3% | -15.2% | 23.3%
CCN(CC)CCNC(=O)Cn1ncc2c([nH]c3ccccc32)c1=O | · | 5.3%[59 µM] | · | -0.9% | 7.6% | 10.2%
Cc1nc2ccc(NS(=O)(=O)c3c(C)c(C)cc(C)c3C)cc2s1 | -1.6 | 14.1µM* | -3.5 | ? | -9.2%[11.4 µM] | 49.8%
Nc1nnc(SCC(=O)c2ccco2)s1 | -0.9 | 9.2%[0.501 µM] | 7.5 | 2.1% | -6.8% | 21.4%
Nn1c(SCC(=O)Nc2ccc(F)cc2)nnc1C1CCCCC1 | -2.6 | 15.3%[2.33 µM] | 3.5 | 7.7% | 5.4% | 42.5%
Cn1c(=S)[nH]c2ccccc21 | -0.9 | 8.91µM* | 5.5 | -35.0% | 50.1µM* | -11.1%
CCOc1ccc(CNC(=O)C2CCN(c3nnc(-n4c(C)ccc4C)s3)CC2)cc1 | · | -17.5%[59 µM] | · | -15.9% | -24.5% | 9.0%
CC1CCN(CC(=O)Nc2ccc(S(=O)(=O)NC3CC3)cc2)CC1 | 6.1 | 14.1µM* | · | 50.1µM* | 20µM* | ?
Fc1ccccc1SCc1nnc(-c2ccccc2Br)o1 | 15.1 | -10.2% | -20.0 | 83.7% | 11.2µM* | -10.5%
CN1CCN(/N=C/c2ccc(N(C)c3ccccc3)cc2)CC1 | -15.6 | ? | -9.7 | 35.5µM* | -32.1% | -5.3%
CCOC(=O)c1[nH]c(C)c(C(=O)NC2CCCCC2)c1C | 0.5 | 79.4µM* | 2.3 | 9.8% | -9.9% | 43.0%
Cc1noc(C)c1C(=O)Nc1ccc(S(=O)(=O)N2CCC(C)CC2)cc1 | 0.3 | 22.4µM* | -3.2 | -6.2% | -10.7% | 33.0%
O=C(c1ccco1)N1CCN(c2ccc([N+](=O)[O-])c(N3CCOCC3)c2)CC1 | -4.9 | · | 15.0 | -17.7% | -24.1% | 4.8%
Oc1ccccc1C(=S)N1CCCCC1 | -3.7 | 10µM* | 4.6 | -4.1% | 3.0% | -17.5%
O=C(CCN1C(=O)c2ccc([N+](=O)[O-])cc2C1=O)Nc1ccc(O)cc1C(=O)O | -1.4 | 50.1µM* | -1.4 | 6.9% | -17.6% | 0.9%
